# From PubChem BioAssay (NCI)
# About 83,000 compounds went through this panel and 20% of them were active in at least one assay; those are over-represented in the sample as a whole.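 Each cell line was grown in a 96-well plate and treated with one concentration of compound for 48 hours. Values below 10 were considered active.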 Values without a mark were called inactive. The source made the active and inactive calls.
# Experiments:
# Assay in all cases: NCI-60 one-dose screen, 48 h (100 = growth as untreated, 0 = no growth, -100 = all killed)
# Details in all cases: 10 µM
# [1] = system: T-47D breast
# [2] = system: BT-549 breast
# [3] = system: MDA-MB-435 melanoma
# [4] = system: MCF7 breast
# [5] = system: HCT-116 colon
# [6] = system: HCC-2998 colon
# [7] = system: KM12 colon
# [8] = system: SW-620 colon
SMILES,growth [1],growth [2],growth [3],growth [4],growth [5],growth [6],growth [7],growth [8]
Cc1ccc(N=Nc2ccccc2)cc1,88.2%,90%,101%,98.3%,78.4%,103%,93.8%,–
CC(=O)OC1CC2C(C)(C)CCC[C@]2(C)C2=C1C(O)=C(C(C)C)C(=O)C2=O (stereo partly specified),0.0935% (active),-21.9% (active),-37.9% (active),–,-8.31% (active),-76.1% (active),-77.7% (active),-51% (active)
COc1cc(-c2nn(-c3cccc(NC(=O)CCN4CCN(Cc5ccccc5)CC4)c3)cc2-c2ccncc2)ccc1Cl,29.7%,42.7%,-38.3% (active),0.805% (active),1.3% (active),-12.8% (active),9.7% (active),–
Oc1ccc(-c2[nH]c3ccccc3c2-c2nc3ccccc3o2)cc1,40%,64.7%,0.478% (active),24.1%,23.7%,58.5%,21%,–
CC[C@@H](C(=O)[C@@H](C)[C@@H](O)[C@H](C)[C@@H]1O[C@@H]([C@@H](CC)C(=O)O)CC[C@@H]1C)C1O[C@]2(C=CC(=O)[C@]3(CC[C@@](C)([C@H]4CC[C@](O)(CC)[C@H](C)O4)O3)O2)[C@H](C)C[C@@H]1C (stereo partly specified),26.1%,34.2%,21%,11.2%,32.6%,36.1%,36%,–
CN1C(C(=O)Nc2ccccn2)=C(O)c2sc(Cl)cc2S1(=O)=O,92.6%,108%,97.6%,96.6%,100%,95.1%,104%,–
Fc1ccc(C(c2ccc(F)cc2)C(Cl)Cl)cc1,110%,95.5%,107%,98%,96.8%,–,–,–
NC(N)=N/N=C(\c1ccccc1)C(O)c1ccccc1 (stereo unspecified),89.9%,103%,107%,94.9%,100%,100%,105%,–
COc1ccc2c(c1)CC=C1[C@@H]2CC[C@]2(C)C(=O)/C(=N/O)C[C@@H]12,90.2%,88.8%,90.5%,–,61.9%,79.7%,92.6%,78.4%
O=C(CCCSc1nc(-c2ccccc2)cc(-c2ccc(Cl)cc2)n1)NO,23.3%,38.6%,21.9%,4.12% (active),11.9%,12.7%,24.7%,–
COC(=O)CC[C@@H](C)[C@H]1CC[C@H]2[C@@H]3CC[C@@H]4C[C@H](O)CC[C@]4(C)[C@H]3C[C@H](O)[C@]12C,89.2%,96.4%,118%,84.8%,–,–,102%,107%
Cc1ccc2nc(Cl)c(-c3nc4ccccc4o3)cc2c1,83.9%,88.5%,99.8%,92.4%,97.3%,87.8%,89.5%,–
CNC(=O)c1cn2c3c(c(N4CCN(C)CC4)c(F)cc3c1=O)OC[C@@H]2C,98.9%,104%,104%,95.8%,104%,108%,100%,–
O=C(NCCCNS(=O)(=O)c1ccc(Cl)cc1)Nc1ccc(-n2cc(-c3ccncc3)c(-c3ccc(Cl)c(O)c3)n2)cc1,22.2%,26.6%,28.4%,13.8%,16.2%,57.9%,28.6%,–
COc1cc2cc(Oc3ccc(NC(=O)c4ccccc4)cc3)c(C)nc2cc1OC,79.8%,82.3%,104%,78.7%,87.1%,125%,94.5%,–
CCCCCCCCCCCC[n+]1c(C)cc(N)c2ccccc21,-14% (active),-29.7% (active),-6.75% (active),-0.77% (active),-4.63% (active),–,–,–
Fc1ccc2[nH]cc(-c3nc(-c4ccsc4)cs3)c2c1,57%,96.9%,105%,65.9%,91.5%,105%,101%,–
Cc1ccc(C2=NN(c3ccc(S(C)(=O)=O)cc3)C(=O)CC2)cc1,32.7%,11.3%,-61.2% (active),16.2%,17.7%,47.2%,35%,–

SMILES,growth [1],growth [2],growth [3],growth [4],growth [5],growth [6],growth [7],growth [8]
CNS(=O)(=O)Oc1ccc(-c2sc3cc(OS(=O)(=O)NC)ccc3c2C(=O)c2ccc(OCCN3CCCCC3)cc2)cc1,60.8%,73.7%,70%,30.5%,33.4%,93.8%,80.2%,–
Nc1cc(-c2ccc(Cl)cc2)nn1-c1nc2ccccc2nc1Cc1ccccc1,85.5%,90.5%,86.8%,85.3%,72.8%,94.8%,–,–
Nc1ccc(CC[C@H]2CCC/C=C/[C@@H]3C[C@H](O)C[C@H]3[C@H](O)/C=C/C(=O)O2)cc1,10.2%,11.6%,11.4%,-44.7% (active),-73.7% (active),-15.3% (active),–,–
O=S(=O)(O)c1cccc(Nc2ccc3ccccc3c2)c1,89.9%,98.4%,106%,99.5%,90.5%,104%,90.6%,–
COc1ccc2nc(Cl)c(Cn3nnc(Cc4ccccc4)n3)cc2c1,2.44% (active),20.3%,29.3%,27.9%,29.2%,59%,36.5%,–
CCOc1ccccc1/C=N\N=C(\N)N/N=C/c1ccccc1OCC,14.8%,36%,-3.3% (active),8.26% (active),24.9%,–,–,–
O=C(N/N=C/c1ccc(Cl)cc1)c1ccc(Cc2n[nH]c(=O)c3cccnc23)cc1,99.4%,100%,95.5%,95.8%,94.5%,89.8%,108%,–
CCOC(=O)c1sc2ncnc(Nc3ccc4c(cnn4C(=O)Nc4ccccc4)c3)c2c1C,51.5%,48.9%,54.2%,55.8%,34.4%,98.4%,65.5%,–
COc1cc(C2C(C#N)=C(N)Oc3cc(O)ccc32)cc(OC)c1OC (stereo unspecified),16%,58.5%,-44.9% (active),19.9%,17.8%,27.6%,15.8%,–
C[N+]1(CCCCC[N+]2(C)CCCC2)CCCC1,101%,77.8%,98.6%,95.2%,107%,119%,102%,–
COC(=O)c1c[nH]c2cc(OC(C)C)c(OC(C)C)cc2c1=O,103%,112%,106%,84.8%,102%,104%,106%,–
CC(C)(C)OC(=O)CN1CCc2c(sc3ncnc(N/N=C/c4ccccc4Br)c23)C1,47.3%,82.9%,80.5%,3.49% (active),48.7%,76.3%,80%,–
O=[N+]([O-])c1ccc(NCSc2ccc(Cl)cc2)cc1,92.8%,71.5%,109%,95%,86.3%,–,–,–
O=S(=O)(Oc1ccc(-c2ccc3sccc3c2)cc1)c1ccccc1,102%,101%,97.5%,77.5%,105%,93.4%,110%,–
O=C(/C=C/C=C/c1c(C2CC2)nc2ccccc2c1-c1ccc(F)cc1)c1cccs1,4.82% (active),3.45% (active),2.03% (active),12.4%,-32.6% (active),-12.9% (active),9.97% (active),–
C[C@]12CC[C@@H]3c4ccc(OS(=O)(=O)O)cc4CC[C@H]3[C@@H]1CC[C@@H]2NS(=O)(=O)c1ccc(-c2ccccc2)cc1,49.8%,53.9%,69.4%,30.2%,36.2%,80.9%,60.5%,–
COc1cccc2ccc(CC(O)(c3ccccc3)c3ccccc3)nc12,43.7%,94.1%,106%,24.6%,77.1%,97.1%,67.3%,–
O=C(O)c1cn(C2CC2)c2cc(N3CCN(C(=O)c4cc(-c5ccc(Cl)cc5)nc5ccccc45)CC3)c(F)cc2c1=O,86.7%,83.5%,95.6%,89.7%,84.3%,99.2%,102%,–
